# The list is a sample of the results.
# aSyn UTR act – Activators working through SNCA 5'UTR binding (MLPCN); activity score, % (tested at 7.5 µM), hits read low; 300,000 tested, 7.1% active; alpha-synuclein 5'UTR reporter, activators screen; in the data active means activity score below about -60%
# The depositor's hits bear a star.
SMILES,aSyn UTR act
COc1cc2nc(N3CCN(c4cc(C)ccc4C)CC3)nc(N)c2cc1OC,95
CN(C)S(=O)(=O)c1ccc(NC(=O)c2ccccn2)cc1,-79*
OCC1CCCN(C(=S)Nc2ccc(Nc3ccccc3)cc2)C1 (stereo not drawn),-130*
COc1ccc(CCC(=O)NCCOc2ccccc2Cl)cc1,-92*
O=c1cc(-c2ccco2)oc2ccc(Cl)cc12,-96*
C/C(=N\NC(=O)c1c(C)nc2ccccn12)c1ccco1,-139*
O=[N+]([O-])c1ccccc1N/N=C\c1ccccc1Cl,-209*
Cc1ccc(Cl)c2c(N=Nc3ccccc3)c(O)[nH]c12,-170*
CCc1ccc(CN(C(=O)c2cc3ccccc3oc2=O)C2CCS(=O)(=O)C2)cc1 (stereo not drawn),-144*
CC1CCCN(c2ccc(C(=O)NCc3ccccc3)cn2)C1 (stereo not drawn),-103*
CC(=O)c1c(C)[nH]c(C(=O)Nc2cccc(S(=O)(=O)N(C)C)c2)c1C,-153*
COc1ccc(/C=C2\SC(=N)N(c3nccs3)C2=O)cc1OC,65
C=CCSc1cc(C)nc2c(-c3ccccc3)cnn12,-74*
O=C(N/N=C/c1cc2c(cc1Cl)OCO2)c1ccccn1,-92*
Cc1cc(C)cc(Oc2ncnc3c2ncn3Cc2c(Cl)cccc2Cl)c1,35
O=C(Cc1ccc(-c2ccccc2)cc1)Nc1ncccc1O,-97*
c1ccc(CN2CCN(c3cnc4ccccc4n3)CC2)cc1,-208*
CCC(=O)Nc1cccc(NC(=O)c2ccc(Br)cc2)c1,-117*
Clc1ccc(SCc2cn3cccnc3n2)cc1,-64*
CCC(C)(C)NC(=O)/C=C/c1cnc2ccccc2n1,-122*
COCCCN(C(C)=O)c1nc(-c2ccc(OC)cc2)cs1,-105*
COc1ccc(-c2cn3c(C)c(C(=O)Nc4cccc(NC(C)=O)c4)sc3n2)cc1,-100*
O=C(O)CCCN1C(=O)/C(=C\c2ccc(-c3nc4ccccc4s3)o2)SC1=S,-83*
c1ccc(SCCN2CCc3ccccc3C2)cc1,-97*
Cc1oc(-c2ccc3c(c2)OCCO3)cc1C(=O)NCC(=O)O,-126*
SMILES,aSyn UTR act
CN(C)C(=S)Nc1ccc2ccccc2c1,-67*
COc1c(OC(C)=O)ccc(/C=C/c2ccc3ccccc3n2)c1[N+](=O)[O-],-209*
COc1ccc(-n2c(C)cc(/C=C3/SC(=S)N(C)C3=O)c2C)cc1,-85*
COC(=O)c1cc(-c2c(C)nn(-c3ccccc3)c2C)n[nH]1,-87*
Cc1nc(-c2ccccc2)sc1C(=O)NN,-102*
CC1CC(C)CN(Cc2nc(N)nc(Nc3ccc4ccccc4c3)n2)C1 (stereo not drawn),-115*
COC(=O)c1cccc(NC(=O)Nc2ccc(Cl)c(Cl)c2)c1,-134*
CCOC(=O)N1CCC(NC(=O)c2ccc3c(c2)sc2nc(-c4cccc(OC)c4)cn23)CC1,-213*
CC(C)Oc1ccccc1C1CC(=O)Nc2cc3c(cc21)OCCO3 (stereo not drawn),73
C/C(=N\NC(=O)c1ccccc1)c1ccccc1F,-88*
Cc1cc(C)c2cccc(NC(=S)NC(=O)c3ccccc3)c2n1,-76*
O=C(CCS(=O)(=O)c1ccccc1)N1CCN(c2ccc(F)cc2)CC1,-79*
CCOc1ccc(C(=O)c2ccc(OCC)c(N)c2)cc1N,-70*
CCOc1ccc(N2C(N)=NC(N)=NC2(C)C)cc1,66
CN1CCN(c2ccccc2NC(=O)c2cc3c(s2)-c2ccccc2OC3)CC1,-71*
CCOc1cccc(-c2nnc3n2N=C(c2cc(OC)ccc2OC)CS3)c1,63
CCCn1nnc(NC(=O)c2ccc(-c3cccc(Cl)c3)o2)n1,-80*
Cc1ccc(C(=O)NC2CCCCCC2)cc1S(=O)(=O)N1CCOCC1,-70*
O=C(Nc1cccc(F)c1)Nc1ccc2c(c1)OCO2,-99*
CCC(=O)Nc1cccc(-c2nnc(SCC(=O)c3ccccc3)n2C)c1,-103*
Cc1cc(C(=O)Nc2sc3c(c2C#N)CCCCC3)cs1,-94*
Cc1sc(=NC(=O)c2ccco2)n(C)c1-c1ccc(Cl)cc1,-101*
Cc1cccc(NC(=S)NNC(=O)c2ccc3c(c2)OCO3)c1,-211*
COc1cc(/C=N/Nc2ccccn2)ccc1OCC(C)C,-127*
CC(=O)Nc1ccc(S(=O)(=O)NC(CC(=O)NCCc2ccccc2)C(C)C)cc1 (stereo not drawn),-109*
SMILES,aSyn UTR act
O=S(=O)(Cc1cc(-c2ccccc2)no1)c1ccccc1,-77*
c1ccc(-n2nc3c(ccc4cnnc43)[nH]2)cc1,-129*
CCCS(=O)(=O)N1CCC(C(=O)NC2CCC(C)CC2)CC1 (stereo not drawn),-64*
Clc1ccc(-c2cn3c(n2)SCC3)cc1,-186*
CC(=C/c1ccccc1)/C=N/NC(=O)c1cnccn1,-190*
Cc1ccccc1-c1nc(-c2ccc(Br)o2)no1,-110*
Cc1oc2c(c1C(=O)c1ccccc1)C(=O)C(=O)c1ccccc1-2,127
O=C(Nc1ccc(C(=O)Oc2ccccc2)c(O)c1)c1ccco1,-119*
COc1ccc(-c2cc3ccccc3[nH]2)cc1,-159*
Cc1ccc(-c2cc3c(nn2)-c2ccccc2C3=O)cc1,86
S=c1nc(-c2ccccc2)[nH]n1-c1ccccc1,-143*
Cc1cc(N=NC(=O)c2ccccc2O)c2ccccc2c1O,-123*
Oc1c(N=Nc2ccccn2)ccc2ccccc12,74
Cc1ccc(C(=O)Cn2ncsc2=N)cc1,-164*
COc1cc2c(cc1OC)-c1cc(NC3CCCCCCC3)nc(=O)n1CC2,70
Clc1ccccc1-c1nnc2sc(-c3ccc4c(c3)OCO4)nn12,-91*
O=C(Nc1nc(-c2cc(F)ccc2F)cs1)c1ccccn1,-115*
Nn1c(COc2ccc(Cl)cc2)nc2ccccc2c1=O,-67*
COc1ccc(CCN2CCCC(CN(C)C(=O)c3cc(C)oc3C)C2)cc1 (stereo not drawn),-149*
COc1cccc(Nc2nc3ccc(OC)cc3s2)c1,-168*
CCOc1cc(C)c(S(=O)(=O)Nc2ccc3cn[nH]c3c2)cc1C,-74*
COc1ccc(C(=O)Nc2cccc(C(C)=O)c2)cc1OC,-71*
COc1ccc(C(=O)NNC(=S)Nc2ccccc2)cc1,-207*
O=C1CCCN1CCCNc1ncnc2c1cnn2-c1ccc(Cl)cc1,-152*
CCOC(=O)c1ccc(NC(=O)Nc2ccccn2)cc1,-90*
SMILES,aSyn UTR act
CN(C)c1ccc(/C=C/c2nnnn2-c2ccccc2)cc1,-157*
O=C1C(=O)N(c2ccccc2)C(c2ccccc2[N+](=O)[O-])/C1=C(\O)c1ccccc1 (stereo not drawn),-93*
CN(C)c1ccc(/C=N/Nc2nc3ccccc3o2)cc1,67
CC(C(=O)N(C)C1CCS(=O)(=O)C1)N1C(=O)/C(=C/c2cccs2)SC1=S (stereo not drawn),-83*
Cn1cc(Br)c(C(=O)Nc2sc3c(c2C(N)=O)CCC3)n1,-95*
CC(=Nc1ccc(O)cc1)c1sc2ccccc2c1O,-187*
COC(=O)c1ccccc1NC(=O)COC(=O)c1ccccc1N=Nc1ccc(N(C)C)cc1,-80*
COc1ccc(NC(=O)C2Cc3ccccc3O/C2=N\O)cc1 (stereo not drawn),-82*
Cc1csc(NC(=O)Cc2ccccc2Cl)n1,-99*
N/C(=N\OC(=O)c1csnn1)c1ccc(C(F)(F)F)cc1,-67*
Cc1ccc(C=Nc2ccccc2C(=O)Nc2ccccc2)cc1,-77*
CC(C)NC(=O)c1cc(-c2ccco2)on1,-139*
O=C(NCC1CCCO1)c1cc2c(s1)CCC2 (stereo not drawn),-122*
Cc1cc(C)nc(N/N=C/c2ccccc2OCc2ccc(Cl)cc2)n1,-80*
COc1ccc(Oc2ccc(C(F)(F)F)cc2N)cc1,-68*
